High-throughput results from PubChem.
Sampled rows, rich in hits. Any-hit rate of the full collection: about 6.6%.
FBA Mtb inh = inhibits M. tuberculosis FBA enzyme. purified M. tuberculosis FBA, fluorescence read-out. inhibition, % at 1 µM. 360,000 tested, 2.3% active. AID 588726; in the data active = inhibition above about 27%;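 also: 0% = vehicle and 100% = reference inhibitor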
Target sequence (P9WQA3 whole entry, looked up): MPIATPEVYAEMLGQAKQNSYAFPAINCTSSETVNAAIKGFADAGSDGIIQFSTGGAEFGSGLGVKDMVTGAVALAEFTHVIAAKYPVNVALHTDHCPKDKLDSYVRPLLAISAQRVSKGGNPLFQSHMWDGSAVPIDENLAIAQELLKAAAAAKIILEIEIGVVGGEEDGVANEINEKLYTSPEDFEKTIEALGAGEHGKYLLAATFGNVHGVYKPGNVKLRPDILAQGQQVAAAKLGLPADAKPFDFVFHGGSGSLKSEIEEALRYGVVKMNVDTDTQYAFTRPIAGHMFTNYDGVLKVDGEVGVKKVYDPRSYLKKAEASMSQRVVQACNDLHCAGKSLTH
GDH-TPI counter = inhibits GDH-TPI coupling enzymes, artifact for Mtb FBA screen. inhibition, % at 4.8 µM. 360,000 tested, 1.2% active. GDH-TPI coupled enzyme counterscreen, NADH absorbance. AID 588335; in the data active = inhibition above about 30%;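 also: 0% = DMSO wells and 100% = wells lacking the enzyme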
Anthrax LF inh2 = anthrax lethal factor protease inhibition; AID 588501; multiplex microsphere protease cleavage assay, LF; P15917; 360,000 tested, 0.12% active; inhibition, % at 10 µM; also: plate controls were buffer without enzyme for full effect and enzyme alone for no effect
Autofluor counter = counter-screen for toxin protease inhibitors: compound fluorescence; compound autofluorescence counterscreen, microsphere flow cytometry; stronger effect = higher value; fluorescence intensity (test concentration not listed); 360,000 tested, 3.1% active; in the data active = fluorescence intensity above about 16000; inconclusive = no clear call, values can overlap the other calls
BoNT-A LC inh2 = inhibitors of Botulinum neurotoxin A light chain protease; 360,000 tested, 0.17% active; inhibition, % at 10 µM; multiplex microsphere protease substrate cleavage, flow cytometry; AID 588499; also: plate controls were buffer without enzyme for full effect and enzyme alone for no effect
BoNT-F LC inh = BoNT F light chain protease inhibition | Multiplex microsphere protease cleavage assay, flow cytometry | inhibition, % at 10 µM | AID 588497 | 360,000 tested, 0.22% active; in the data active = inhibition above about 35%, passing the limit was not always enough; inconclusive = no clear call, values can overlap the other calls; also: plate controls were buffer without enzyme for full effect and enzyme alone for no effect
Numbers without * were called inactive. Rule as the data show it, unless noted: active = inhibition above about 30%; inconclusive = no clear call, values can overlap the other calls; inactive = below that.

Screening O=C(O)COCc1nc2ccccc2[nH]1 returned FBA Mtb inh 4, GDH-TPI counter 8, Anthrax LF inh2 2, Autofluor counter 25242*, BoNT-A LC inh2 -3 and BoNT-F LC inh -1.
Screening O=C(Cc1ccccc1Cl)N/N=C/c1cccnc1 returned FBA Mtb inh 1, GDH-TPI counter 3, Anthrax LF inh2 -2, Autofluor counter 5800, BoNT-A LC inh2 0 and BoNT-F LC inh -1.
Screening Cc1ccc(-n2c(C)nn(CC#N)c2=O)cc1 returned FBA Mtb inh 1, GDH-TPI counter 6, Anthrax LF inh2 3, Autofluor counter 3284, BoNT-A LC inh2 0 and BoNT-F LC inh -5.
O=C(COc1ccc(Cl)cc1)Nc1ccc2c(c1)nc1n2CCOC1 was read as FBA Mtb inh 2, GDH-TPI counter -2, Anthrax LF inh2 -2, Autofluor counter 6123, BoNT-A LC inh2 -1 and BoNT-F LC inh -2.
Screening CC1(C(=O)Nc2cccc(Oc3ccccc3)c2)Cc2c(-c3ccc4c(c3)OCO4)ccnc2O1 (stereo not drawn) returned FBA Mtb inh 3, GDH-TPI counter -6, Anthrax LF inh2 1, Autofluor counter 3572, BoNT-A LC inh2 0 and BoNT-F LC inh 2.
N#C/C(=C\c1ccc(O)c(Br)c1)C(=O)NCc1ccccc1 was read as FBA Mtb inh -1, GDH-TPI counter 8, Anthrax LF inh2 9, Autofluor counter 4088, BoNT-A LC inh2 0 and BoNT-F LC inh 6.
C[C@@H]1CN([C@@H](C)CO)C(=O)CCCn2nncc2CO[C@H]1CN(C)Cc1cccc2c1OCCCO2 was read as FBA Mtb inh -4, GDH-TPI counter -6, Anthrax LF inh2 -3, Autofluor counter 3460, BoNT-A LC inh2 0 and BoNT-F LC inh -3.
Screening COc1cccc(/C=C/C(=O)c2c(O)cc(C)oc2=O)c1O returned FBA Mtb inh -4, GDH-TPI counter 23, Anthrax LF inh2 6, Autofluor counter 3053, BoNT-A LC inh2 -1 and BoNT-F LC inh -5.
For CCN(CC(=O)Nc1ccc(NC(C)=O)cc1)C(=O)CCCN1C(=O)c2ccccc2C1=O the results were FBA Mtb inh -4, GDH-TPI counter 0, Anthrax LF inh2 3, Autofluor counter inconclusive, BoNT-A LC inh2 2 and BoNT-F LC inh 12.
`CCCCC1(C)NC(=O)c2c(C)sc(C(=O)OCC)c2N1` (stereo not drawn) gave FBA Mtb inh 25, GDH-TPI counter 3, Anthrax LF inh2 -2, Autofluor counter 2589, BoNT-A LC inh2 0 and BoNT-F LC inh 12.
For CC(Oc1ccc(Br)cc1)C(=O)Nc1nnc(C2CC2)s1 (stereo not drawn) the results were FBA Mtb inh -4 and GDH-TPI counter 5.
For OC(c1cccc(Cl)c1)c1ncc(-c2cccc(C(F)(F)F)c2)[nH]1 (stereo not drawn) the results were FBA Mtb inh 1, GDH-TPI counter -9, Anthrax LF inh2 3, Autofluor counter 3916, BoNT-A LC inh2 0 and BoNT-F LC inh -6.
`COc1ccc(C(=O)Nn2c(SCc3ccc([N+](=O)[O-])cc3)nc3ccccc3c2=O)cc1` gave FBA Mtb inh 2, GDH-TPI counter 14, Anthrax LF inh2 1, Autofluor counter 3331, BoNT-A LC inh2 0 and BoNT-F LC inh -10.
Cc1nc2ccc(NS(=O)(=O)c3ccc(F)c(F)c3)cc2s1 was read as FBA Mtb inh 4, GDH-TPI counter 14, Anthrax LF inh2 -6, Autofluor counter 2934, BoNT-A LC inh2 0 and BoNT-F LC inh -4.
Screening O=C(Nc1ccccc1)N1CCSc2cc(Cl)ccc21 returned FBA Mtb inh 1, GDH-TPI counter 4, Anthrax LF inh2 -1, Autofluor counter 20918*, BoNT-A LC inh2 -2 and BoNT-F LC inh -3.
Screening COCCCNC(=O)CCC(=O)NNc1nc2ccccc2c2nc(C)nn12 returned FBA Mtb inh 5, GDH-TPI counter 3, Anthrax LF inh2 0, Autofluor counter 2799, BoNT-A LC inh2 0 and BoNT-F LC inh 0.
`C[C@H](CO)N1C[C@H](C)[C@H](CN(C)C(=O)CC2CC2)Oc2cc(Br)ccc2S1(=O)=O` gave FBA Mtb inh -2, GDH-TPI counter 13, Anthrax LF inh2 -1, Autofluor counter 3901, BoNT-A LC inh2 -1 and BoNT-F LC inh -4.
Screening O=C1NC(=O)C2(Cc3ccccc3N3CCOCC32)C(=O)N1c1ccccc1 (stereo not drawn) returned FBA Mtb inh 0, GDH-TPI counter 4, Anthrax LF inh2 -1, Autofluor counter 22770*, BoNT-A LC inh2 1 and BoNT-F LC inh 0.
`COC(=O)c1ccccc1NC(=O)c1cc2nc(C3CC3)cc(C(F)(F)F)n2n1` gave FBA Mtb inh 3, GDH-TPI counter -3, Anthrax LF inh2 -2, Autofluor counter 21329*, BoNT-A LC inh2 -4 and BoNT-F LC inh -3.
Screening Nc1nnc(CC(=O)N/N=C/c2ccc(-c3ccc(F)cc3)o2)s1 returned FBA Mtb inh 2, GDH-TPI counter 21, Anthrax LF inh2 inconclusive, Autofluor counter 4152, BoNT-A LC inh2 4 and BoNT-F LC inh 38*.
Screening Cc1ccc(-n2c(Cn3nc(C(F)(F)F)cc3C)n[nH]c2=S)cc1 returned FBA Mtb inh 1, GDH-TPI counter 11, Anthrax LF inh2 -4, Autofluor counter 17459*, BoNT-A LC inh2 inconclusive and BoNT-F LC inh -6.
`CN(C)c1ccc(NC(=O)CCN2C(=O)c3cccc([N+](=O)[O-])c3C2=O)cc1` gave FBA Mtb inh 0, GDH-TPI counter 14, Anthrax LF inh2 -6, Autofluor counter 3675, BoNT-A LC inh2 inconclusive and BoNT-F LC inh inconclusive.
For Cc1ccc(NS(=O)(=O)c2cc(C(=O)N(C)C)ccc2C)cc1C the results were FBA Mtb inh 4, GDH-TPI counter 4, Anthrax LF inh2 3, Autofluor counter 3524, BoNT-A LC inh2 1 and BoNT-F LC inh 8.
CCn1ncc(C2=NOC(C(=O)Nc3cccnc3)C2)c1C (stereo not drawn) was read as FBA Mtb inh 1, GDH-TPI counter -1, Anthrax LF inh2 -8, Autofluor counter 22133*, BoNT-A LC inh2 3 and BoNT-F LC inh 4.
`Cc1ccc(CC(NC(=O)c2ccccc2)C(=O)NCC(=O)O)cc1` (stereo not drawn) gave FBA Mtb inh 2, GDH-TPI counter 0, Anthrax LF inh2 -1, Autofluor counter 22985*, BoNT-A LC inh2 2 and BoNT-F LC inh 4.
For Cn1cnnc1SCC(=O)c1c[nH]c2ccccc12 the results were FBA Mtb inh -1, GDH-TPI counter -7, Anthrax LF inh2 6, Autofluor counter 25248*, BoNT-A LC inh2 -6 and BoNT-F LC inh -9.
`Cc1c(CCO)c(=O)[nH]n1C(=O)c1ccc(F)cc1` gave FBA Mtb inh -1, GDH-TPI counter 4, Anthrax LF inh2 -5, Autofluor counter 23529*, BoNT-A LC inh2 0 and BoNT-F LC inh -2.
For CC(C)CCNC(=O)CN(C(=O)Cn1nnc(-c2ccccc2F)n1)c1cccc2c1CCCC2 the results were FBA Mtb inh -1, GDH-TPI counter -3, Anthrax LF inh2 -10, Autofluor counter 20259*, BoNT-A LC inh2 4 and BoNT-F LC inh 7.
Screening O=C(Nc1ccccc1N1CCCCC1)c1ccccc1F returned FBA Mtb inh 1, GDH-TPI counter 7, Anthrax LF inh2 -2, Autofluor counter 23407*, BoNT-A LC inh2 -1 and BoNT-F LC inh -5.
